Data as given in PMC5540273 (PLoS ONE, 2017).

Experiments:
Details in all cases: concentration: 1 μM, replicates: in singlicate; n = 1
EPHB6 = test system: EPHB6
ERBB2 = test system: ERBB2
ERBB3 = test system: ERBB3
ERBB4 = test system: ERBB4
ERK1 = test system: T1, ERK1
T1 construct: gene MAPK3

ERK2 = test system: T2, ERK2
T2 construct: gene MAPK1

ERK3 = test system: T3, ERK3
T3 construct: gene MAPK6

ERK4 = test system: T4, ERK4
T4 construct: gene MAPK4

ERK5 = test system: T5, ERK5
T5 construct: gene MAPK7

ERK8 = test system: T6, ERK8
T6 construct: gene MAPK15

ERN1 = test system: ERN1
FAK = test system: T7, FAK
T7 construct: gene PTK2

FER = test system: FER
FES = test system: FES
FGFR1 = test system: FGFR1
FGFR2 = test system: FGFR2
FGFR3 = test system: FGFR3
FGFR4 = test system: FGFR4
FGR = test system: FGR
FLT1 = test system: FLT1
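Also: KINOMEscan kinase panel screen.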

| Structure (SMILES) | %Inh (EPHB6) [%] | %Inh (ERBB2) [%] | %Inh (ERBB3) [%] | %Inh (ERBB4) [%] | %Inh (ERK1) [%] | %Inh (ERK2) [%] | %Inh (ERK3) [%] | %Inh (ERK4) [%] | %Inh (ERK5) [%] | %Inh (ERK8) [%] | %Inh (ERN1) [%] | %Inh (FAK) [%] | %Inh (FER) [%] | %Inh (FES) [%] | %Inh (FGFR1) [%] | %Inh (FGFR2) [%] | %Inh (FGFR3) [%] | %Inh (FGFR4) [%] | %Inh (FGR) [%] | %Inh (FLT1) [%] |
| --- | --- | --- | --- | --- | --- | --- | --- | --- | --- | --- | --- | --- | --- | --- | --- | --- | --- | --- | --- | --- |
| Cc1ccc(C(=O)NCC(N)=O)cc1-n1c(C)cc(OCc2ccc(F)cc2F)c(Br)c1=O | 6 | 36 | 0 | 0 | 6 | 0 | 0 | 0 | 13 | 13 | 0 | 7 | 6 | 23 | 51 | 32 | 21 | 19 | 25 | 0 |
| O=c1cc(N2CCOCC2)nc2n(Cc3cccc(F)c3)ccn12 [GSK2297430] | 0 | 0 | 0 | 0 | 15 | 6 | 14 | 0 | 0 | 6 | 0 | 0 | 24 | 9 | 6 | 0 | 14 | 1 | 32 | 42 |
| O=C(NCCNc1ccnc(Nc2ccc(F)cc2)n1)c1cc2ccccc2s1 [GSK1379874] | 11 | 1 | 0 | 51 | 0 | 0 | 0 | 3 | 0 | 0 | 54 | 0 | 16 | 0 | 0 | 62 | 6 | 0 | 15 | 19 |
| N#Cc1c(N2CCOCC2)sc(-c2ccn[nH]2)c1-c1ccc(Cl)cc1 | 38 | 0 | 22 | 11 | 0 | 24 | 0 | 0 | 0 | 5 | 4 | 0 | 11 | 27 | 7 | 12 | 0 | 0 | 22 | 0 |
| Nc1nc(-c2ccc3c(N)n[nH]c3c2)cc(N2CCCC2)n1 [GSK2227430] | 19 | 0 | 0 | 8 | 0 | 0 | 0 | 24 | 0 | 0 | 0 | 0 | 0 | 1 | 0 | 38 | 0 | 0 | 20 | 14 |
| [2H]C([2H])(c1cccc(C(F)(F)F)c1C)n1ccn2c(=O)nc(N3CCOCC3)cc12 [GSK2336394] | 11 | 20 | 0 | 24 | 0 | 0 | 0 | 0 | 0 | 0 | 0 | 0 | 33 | 0 | 7 | 16 | 14 | 5 | 12 | 22 |
| COc1cc2c(cc1OC[C@@H](O)CO)ncc1c3ccc(C#N)cc3[nH]c21 | 44 | 22 | 2 | 0 | 0 | 15 | 0 | 7 | 0 | 33 | 0 | 0 | 0 | 8 | 0 | 0 | 0 | 0 | 30 | 0 |
| COc1cc2c(cc1OCCN1CCN(C)CC1)ncc1c3ccc(C#N)cc3[nH]c21 | 53 | 43 | 4 | 29 | 0 | 12 | 0 | 10 | 22 | 0 | 0 | 27 | 3 | 0 | 0 | 7 | 0 | 22 | 0 | 14 |
| Cn1cc(-c2ccc3c(c2)CCN3C(=O)Cc2ccccc2Cl)c2c(N)ncnc21 [GSK2608885] | 98.3 | 97.2 | 86 | 98.9 | 0 | 0 | 0 | 23 | 47 | 0 | 37 | 42 | 64 | 22 | 59 | 82 | 43 | 15 | 99 | 98.8 |
| O=C(Nc1n[nH]c2cc(-c3cccc(F)c3)ccc12)C1CC1 [SB-735464] | 14 | 21 | 0 | 7 | 0 | 0 | 0 | 0 | 8 | 32 | 12 | 3 | 1 | 34 | 0 | 0 | 0 | 0 | 33 | 0 |
